The nature of assay [1]: NCI Yeast Anticancer Drug Screen. Data for the rad50 strain (AID 155).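 Note: 0% = growth of vehicle-only cultures of the same strain.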 The conditions noted are these: S. cerevisiae rad50 strain growth inhibition, stronger effect = higher value. The essentials:
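A DNA repair-deficient yeast mutant serves as the test organism; compound-induced growth inhibition is calculated against vehicle-treated cells.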

Assay [2] is described as follows: NCI Yeast Anticancer Drug Screen. Data for the mec2-1 strain (AID 157). The conditions noted are these: S. cerevisiae mec2-1 strain, stronger effect = higher value. Summed up:
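Test agents were screened against the mec2-1 yeast strain, with defined DNA repair or cell cycle alteration. Growth was scored as inhibition against vehicle-only controls.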

A short description of assay [3]: NCI Yeast Anticancer Drug Screen. Data for the cln2 rad14 strain (AID 165).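 Note: 0% = growth equal to vehicle treated cultures.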 The conditions noted are these: S. cerevisiae cln2 rad14 strain, stronger effect = higher value. Summed up:
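Growth of compound-exposed yeast (cln2 rad14 genotype) measured and expressed as inhibition relative to vehicle.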

Assay [4] is described as follows: NCI Yeast Anticancer Drug Screen. Data for the bub3 strain (AID 167). The conditions noted are these: S. cerevisiae bub3 mutant strain, stronger effect = higher value. Summed up: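 Inhibition values come from growth of compound-treated mutant yeast normalised to vehicle-treated controls.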
Assay [5] can be described thus: NCI Yeast Anticancer Drug Screen. Data for the mlh1 rad18 strain (AID 175). The conditions noted are these: S. cerevisiae mlh1 rad18 strain growth inhibition, stronger effect = higher value. The essentials: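 In this whole-cell yeast screen, a strain with altered DNA damage repair is challenged with compound, and its growth is measured against matched vehicle-treated controls.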

Assay [6] in a line: NCI Yeast Anticancer Drug Screen. Data for the sgs1 mgt1 strain (AID 161).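 Note: 0% = growth of cultures given vehicle only.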 The conditions noted are these: S. cerevisiae sgs1 mgt1 strain, stronger effect = higher value. Summed up: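 Mutant yeast exposed to compound; growth scored against vehicle-only wells.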
Setting [7] is: at 5.0 µM (retest, dose inferred, filed as 0.5).
The mark [8] stands for this setting: at 50.0 µM (retest, dose inferred, filed as 5.0).

Each structure is given as a SMILES string. “And” between values parts separate entries of the source, which are not always exact repeats. Identical values can stand only once. This is part of a sample that, as a whole, favours compounds with a hit. Of some 79,000 tested, about 15% had one in any assay. Unmarked numbers belong to inactive results. The source made the active and inactive calls. Cut-off read from the data, not from the text of the source: active = growth inhibition above about 70%; inactive = the rest.

Take `O=C1c2ccccc2C(=O)c2sc(Nc3ccc([N+](=O)[O-])cc3)nc21`: the growth inhibition in assay [1] (setting [7]) was 89% (active); in assay [1] (setting [8]) it was 98% (active); in assay [1] (at 50.0 µM), 60.3%; in assay [2] (setting [7]) it was 91% (active); in assay [2] (setting [8]), 99% (active); in assay [2] (at 50.0 µM), 77.4% (active). Further, the growth inhibition in assay [3] (setting [7]) was 62%; in assay [3] (setting [8]) it was 99% (active); in assay [3] (at 50.0 µM), 29%; in assay [4] (setting [7]) it was 100% (active); in assay [4] (setting [8]), 99% (active); in assay [4] (at 50.0 µM) it was 80.7% (active). Also, the growth inhibition in assay [5] (setting [7]) is 90% (active); in assay [5] (setting [8]) it was 99% (active); in assay [5] (at 50.0 µM), 84.5% (active).

For the compound `O=C(OCCCC(C(=O)c1ccccc1)=P(c1ccccc1)(c1ccccc1)c1ccccc1)c1ccccc1`, the growth inhibition was 36% in assay [2] (setting [7]); 99% (active) in assay [2] (setting [8]); 36.8% in assay [2] (at 50.0 µM); 33% in assay [6] (setting [7]); 99% (active) in assay [6] (setting [8]); 61.5% in assay [6] (at 50.0 µM). For the same compound, the growth inhibition is 6% in assay [3] (setting [7]); 98% (active) in assay [3] (setting [8]); 9.75% in assay [3] (at 50.0 µM); 14% in assay [4] (setting [7]); 99% (active) in assay [4] (setting [8]); 23.4% in assay [4] (at 50.0 µM). Moreover, the growth inhibition in assay [5] (setting [7]) was 50%; in assay [5] (setting [8]) it was 99% (active); in assay [5] (at 50.0 µM), 54.8%.

Consider `COc1ccc(CCCCI)cc1`, for which the growth inhibition in assay [2] (setting [7]) was -14%; in assay [2] (setting [8]) it was 94% (active); in assay [2] (at 50.0 µM), 95.2% (active); in assay [6] (setting [7]), -6%; in assay [6] (setting [8]), 97% (active); in assay [6] (at 50.0 µM), 94.2% (active). Besides, the growth inhibition was 2% in assay [3] (setting [7]); 97% (active) in assay [3] (setting [8]); 96.4% (active) in assay [3] (at 50.0 µM); 0% in assay [4] (setting [7]); 96% (active) in assay [4] (setting [8]); 97% (active) in assay [4] (at 50.0 µM). In addition, the growth inhibition in assay [5] (setting [7]) was 16%; in assay [5] (setting [8]), 98% (active); in assay [5] (at 50.0 µM) it was 96.9% (active).

For `COc1cc(C2C(C(=O)O)=C(C)Oc3cc4c(cc32)OCO4)cc(OC)c1OC` (configuration not stated), the growth inhibition in assay [1] (setting [7]) is 91% (active); in assay [1] (setting [8]), 90% (active); in assay [1] (at 50.0 µM), 94.2% (active); in assay [6] (setting [7]), 77% (active); in assay [6] (setting [8]) it was 93% (active); in assay [6] (at 50.0 µM), 97% (active). Besides, the growth inhibition in assay [3] (setting [7]) was 82% (active); in assay [3] (setting [8]), 91% (active); in assay [3] (at 50.0 µM), 88.8% (active); in assay [4] (setting [7]), 86% (active); in assay [4] (setting [8]), 87% (active); in assay [4] (at 50.0 µM), 48.5%. Besides, the results for the growth inhibition in assay [5] (setting [7]), in assay [5] (setting [8]) and in assay [5] (at 50.0 µM) were 68%, 85% (active) and 97.8% (active), respectively.

As to `O=C(CC(C(=O)O)C(c1ccccc1)[N+](=O)[O-])c1ccccc1` (configuration not stated), the growth inhibition is -4.1% and 6.9% and 6.55% in assay [1] (at 50.0 µM); -5.4% and -10.8% and 16.7% in assay [2] (at 50.0 µM); 4.4% and 6.3% and -17.4% in assay [6] (at 50.0 µM); -67.8% and 15.6% and -18.9% in assay [3] (at 50.0 µM); -9.65% and 9.1% and 5.6% in assay [4] (at 50.0 µM); -2.55% and 22.1% and 32.6% in assay [5] (at 50.0 µM).

`C[C@]12C[C@@H](c3ccccc3)Nc3ccccc3N1C(c1ccccc1)=NO2`: the growth inhibition is -4% in assay [1] (setting [7]); 68% in assay [1] (setting [8]); 61% in assay [1] (at 50.0 µM); -13% in assay [6] (setting [7]); 70% (active) in assay [6] (setting [8]); 81% (active) in assay [6] (at 50.0 µM). The growth inhibition in assay [3] (setting [7]) was 5%; in assay [3] (setting [8]) it was 55%; in assay [3] (at 50.0 µM), 37.2%; in assay [4] (setting [7]) it was -7%; in assay [4] (setting [8]), 81% (active); in assay [4] (at 50.0 µM), 62%. In addition, the values for the growth inhibition in assay [5] (setting [7]), in assay [5] (setting [8]) and in assay [5] (at 50.0 µM) were -19%, 75% (active) and 73.5% (active), respectively.

As for `CC1=C(C)C(=O)C(C(C)(C)CC(=O)n2cc(F)c(=O)[nH]c2=O)=C(C)C1=O`, the growth inhibition in assay [1] (setting [7]) is 24%; in assay [1] (setting [8]) it was 87% (active); in assay [1] (at 50.0 µM), 93.5% (active); in assay [6] (setting [7]), 56%; in assay [6] (setting [8]), 95% (active); in assay [6] (at 50.0 µM), 97.2% (active). The growth inhibition in assay [3] (setting [7]) is 11%; in assay [3] (setting [8]), 46%; in assay [3] (at 50.0 µM) it was 41.6%; in assay [4] (setting [7]) it was 0%; in assay [4] (setting [8]), 63%; in assay [4] (at 50.0 µM), 1.05%. Also, the growth inhibition in assay [5] (setting [7]) is 18%; in assay [5] (setting [8]), 85% (active); in assay [5] (at 50.0 µM) it was 86.8% (active).

Regarding `N#CC(C(=O)CCCC(=O)Nc1cccc([N+](=O)[O-])c1)c1cccc2ccccc12` (configuration not stated), the growth inhibition in assay [2] (setting [7]) is 18%; in assay [2] (setting [8]), 3%; in assay [2] (at 50.0 µM), 22.1%; in assay [6] (setting [7]), 8%; in assay [6] (setting [8]) it was 7%; in assay [6] (at 50.0 µM) it was 17.1%. The growth inhibition in assay [3] (setting [7]) is 4%; in assay [3] (setting [8]) it was 11%; in assay [3] (at 50.0 µM), 22.6%; in assay [4] (setting [7]), 4%; in assay [4] (setting [8]), 2%; in assay [4] (at 50.0 µM), 6.2%. The figures for the growth inhibition in assay [5] (setting [7]), in assay [5] (setting [8]) and in assay [5] (at 50.0 µM) were 5%, 18% and 31.2%, respectively.

Turning to `OCC(O)C(O)C(O)C(O)C(O)CO` (configuration not stated), the growth inhibition is 1% and 8% and 21.3% in assay [1] (at 50.0 µM); 0.1% and 6.15% and -9.7% in assay [2] (at 50.0 µM); 16.6% and 21.1% and 25.2% in assay [6] (at 50.0 µM); -45.4% and -8.8% and -1.35% in assay [3] (at 50.0 µM); 17.6% and -3.1% and 37.1% in assay [4] (at 50.0 µM); 10.2% and 22.1% and 10.4% in assay [5] (at 50.0 µM).

Source of the values: PubChem BioAssay (NCI).
